Rows were chosen to be rich in hits. Some 2% of all compounds tested hit in one or more screens of this group.
aSyn yeast inh = alpha-synuclein toxicity inhibition in yeast; 0.14% of 370,000 active; AID 652106; Potency, µM (doses to about 46.1 µM), usual class: activators; Yeast expressing alpha-synuclein, growth rescue, BacTiter-Glo, 24 h; further: nearly all actives have a fitted effect of over 65% in size
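Readout is rescue of growth in alpha-synuclein-expressing yeast, so inhibitors of toxicity appear as activators. Growth after 24 hr at 30 deg C in galactose medium is quantified by luminescence.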
Abeta rescue = compounds reversing amyloid beta toxicity in yeast. Potency, µM (titrated, usually from 46.1 µM), most hits filed as activators. 0.063% of 410,000 active. yeast expressing A-beta42, growth rescue, OD600, 48 h; response scale: 0% DMSO, 100% iron-clioquinol control; further: nearly all actives have a fitted effect of over 55% in size
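Growth rescue measured by 600 nm absorbance after 48 h yeast culture at 30 C with compound. Values normalized between DMSO and an equimolar ferric chloride plus clioquinol control.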
TDP-43 yeast inh = TDP-43 toxicity inhibition in yeast; TDP-43 expressing yeast growth rescue, BacTiter-Glo, 24 h; 1.8% of 410,000 active; AID 652104; Potency, µM (highest dose often 46.1 µM), hits mostly activators; further: nearly all actives have a fitted effect of over 50% in size
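Luminescence from BacTiter-Glo reports growth of TDP-43-expressing yeast after 24 hr at 30 deg C with compound. Cells were raffinose-pregrown to mid-log, then seeded in galactose medium at OD600=0.02.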
MBNL1-CUG inh = blocks human MBNL1 binding to CUG repeat RNA. Q9NR56. TR-FRET MBNL1-His/biotin-(CUG)12 binding, 665/545 ratio. Potency, µM (titrated, usually from 57.5 µM), usual class: inhibitors. 0.036% of 280,000 active. AID 2675; active means well fitted inhibition curve with a large enough effect in the signal ratio, with a control signal flat, not every such curve was filed as active; inconclusive means small, poorly fitted or top-dose-only effect, or effect the other way, or a change in a side signal; inactive means no such curve, though single readings can be large or run the other way; the % refers to the signal ratio
Target sequence (Q9NR56 whole entry, looked up): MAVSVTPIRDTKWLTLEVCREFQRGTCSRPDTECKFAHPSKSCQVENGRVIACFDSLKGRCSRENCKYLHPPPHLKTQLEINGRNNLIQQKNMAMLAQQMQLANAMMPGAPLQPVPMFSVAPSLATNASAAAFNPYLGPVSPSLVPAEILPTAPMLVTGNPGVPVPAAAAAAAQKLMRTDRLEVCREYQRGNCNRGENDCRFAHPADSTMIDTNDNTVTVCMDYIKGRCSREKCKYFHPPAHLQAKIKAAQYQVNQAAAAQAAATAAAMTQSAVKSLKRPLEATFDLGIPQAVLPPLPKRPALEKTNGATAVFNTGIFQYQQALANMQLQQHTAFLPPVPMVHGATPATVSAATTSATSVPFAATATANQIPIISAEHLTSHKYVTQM
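Inhibition of protein-RNA binding appears as loss of TR-FRET between terbium anti-His antibody on MBNL1-His and streptavidin-XL665 on biotin-(CUG)12. Activity is normalized to buffer-only and uninhibited-complex controls.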
FUS suppressor = rescues growth of FUS-expressing yeast | AID 1347120 | S. cerevisiae FUS-expressing, growth rescue, OD600, 24 h | Potency, µM (top dose mostly 76.6 µM), most hits filed as activators | 0.24% of 390,000 active; further: nearly all actives have a fitted effect of over 55% in size
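Cultures pregrown in 2.5% raffinose medium are shifted to minimal medium containing 2% galactose to express toxic FUS. Compounds are tested at several concentrations. After 24hr at 30C, growth is quantified at 600 nm absorbance.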
Glioma ERSR ind = induces the endoplasmic reticulum stress response in human glioma cells. U87-MG GRP78 promoter luciferase reporter, 16 h. 0.02% of 420,000 active. Potency, µM, actives largely listed as activators; further: series mostly up to about 76 µM; nearly all actives have a fitted effect of over 35% in size
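Stably transfected U87-MG glioma cells carrying a GRP78-based luciferase sensor; 16 h compound incubation. Luminescence end-point read 10 min after Bright-Glo addition at room temperature.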
Hits are given with their value; n = inactive; u = inconclusive; x = no result shown; [ ] = another dose, or the depositor's remark. Unless noted, the call rests on the fitted dose curve; in most records, active means well fitted curve in the direction sought with a large enough effect; inconclusive means small, poorly fitted or top-dose-only effect, or another doubt; inactive means no such curve, though single readings can be large; an effect the other way counts as inactive or inconclusive.

SMILES	aSyn yeast inh	Abeta rescue	TDP-43 yeast inh	MBNL1-CUG inh	FUS suppressor	Glioma ERSR ind
CCCCOc1ccc(C(=O)NC2CCCCN(Cc3cccc(C(F)(F)F)c3)C2=O)cc1 (configuration not stated)	x	x	x	x	n	x
COc1ccc(-c2nc(NC(=O)Cn3ccc(C(F)(F)F)n3)sc2C)cc1	n	n	35µM	n	n	n
COc1cc(C(O)c2nc(-c3ccccc3C)cs2)ccc1F (configuration not stated)	n	n	u	x	n	n
O=C(CN1CCN(C(=O)c2c(F)cccc2F)CC1)Nc1ccccc1C(F)(F)F	n	n	16µM	n	n	n
NS(=O)(=O)c1ccc(NC(=O)c2ccc(CSc3ccccc3)o2)cc1	n	n	n	n	n	n
Clc1ccccc1Nc1ncnc2c1nnn2Cc1ccccc1	n	n	n	n	n	n
O=C(NCCc1csc(-c2cccc(F)c2)n1)c1cccs1	x	n	15.8µM	x	n	n
Cn1ccc2ccc(C3=CC(=O)C[C@H](c4ccc(F)cc4)C3)cc21	n	n	16µM	x	n	n
Cc1nnc(NC(=O)c2ccc(S(=O)(=O)N3CC(C)CC(C)C3)cc2)o1 (configuration not stated)	16µM	u	n	n	n	n
COc1ccc(S[C@]2(C(=O)N3CCN(c4ncccn4)CC3)CC(=O)N(C(=O)c3ccccc3)[C@@H]2c2ccc(OC)cc2)cc1	x	x	x	x	n	x
C/C=C/C=C/C(=O)N1CC[C@]23c4ccccc4N[C@H]4N(C)c5cccc6c5[C@]42CCN([C@H]6C2OC2(C)C)[C@H]13 (some centres not stated)	n	u	n	n	16µM	n
CCN(CC)C(=O)c1oc(=O)c2ccccc2c1-c1ccc(C)cc1	x	x	x	x	n	x
COC(=O)C1CCCCN1Cc1ccc2c(c1)CN(C(=O)c1cc(C)nc3cc(F)ccc13)CCO2 (configuration not stated)	x	x	x	x	x	n
CC[C@H](C)[C@H]1O[C@]2(CC[C@@H]1C)C[C@@H]1C[C@@H](CC=C(C)[C@@H](O[C@H]3C[C@H](OC)[C@@H](O[C@H]4C[C@H](OC)[C@@H](O)[C@H](C)O4)[C@H](C)O3)[C@@H](C)C=CC=C3CO[C@@H]4[C@H](O)C(C)=C[C@@H](C(=O)O1)[C@]34O)O2	n	n	n	x	7.1µM	n
CCOC(=O)[C@@]12CN(C(=O)OC(C)(C)C)CC=C1N(Cc1ccc(OC)cc1)C(=O)[C@H]2CC(=O)N1CCSCC1	x	x	x	x	n	x
COc1ccccc1C(=O)NNC(=S)NC(=O)c1cc(OC)c(OC)c(OC)c1	u	6.3µM	10µM	n	n	n
COC(=O)[C@]1(C#N)CC(=O)N(C(C)C)[C@@H]1c1ccccc1	x	x	x	x	n	x
Cc1csc(NC(=O)CCCc2cccs2)n1	n	n	n[9.22 µM]	n	n	n
Cc1ccc(CN2CCOc3ccc(CN4CCC(O)(c5cccnc5)CC4)cc3C2)cc1C	x	x	x	x	x	n
Cc1ccc2[nH]c3c(c2c1)CN(C(=O)CC1(c2ccccc2)CC(=O)N(Cc2cccnc2)C1=O)CC3 (configuration not stated)	x	x	x	x	x	n
CC(=O)N1CCc2c(sc3c2c(=O)n(CCc2ccccc2)c(=O)n3Cc2ccc(F)cc2)C1	x	n	15.8µM	x	u	n
CCc1nc(SCC(=O)Nc2nc3c(s2)CCCC3)c2ccccc2n1	n	n	10µM	n	n	n
O=C(OCc1ccccc1Cl)c1cccnc1Cl	n	n	n	n	n	n
CCCCCCCCCCCCCCCC[n+]1ccc(CC(O)c2c(C)[nH]c3ccccc23)c2ccccc21 (configuration not stated)	x	x	x	x	x	n
NC(C(=O)O)C(O)c1ccc(O)c(O)c1 (configuration not stated)	x	x	x	x	x	n
SMILES	aSyn yeast inh	Abeta rescue	TDP-43 yeast inh	MBNL1-CUG inh	FUS suppressor	Glioma ERSR ind
COc1cccc(CN2CCC(c3nnc(SCC4CCCO4)n3C)CC2)c1O (configuration not stated)	x	x	x	x	x	n
O=C(Nc1cc(Cl)ccc1N1CCCCC1)c1cccs1	n	n	n	n	n	n
COc1ccc(-n2c(C)cc(C(=O)CCl)c2C)cc1	n	n	3.16µM	n	n	n
COc1ccc(/C=C/c2nc(C#N)c(N3CCCCCC3)o2)cc1OC	x	n	17.8µM	x	n	n
C#CCNC(=O)CSCc1nc(-c2ccc(OCC)cc2)oc1C	x	x	x	x	n	x
O=C(CSc1nc2ccccc2o1)NCc1ccc2c(c1)OCO2	n	n	14µM	n	n	n
CCC(=O)OCCCN1C(=O)CCC12CCC(C)CC2 (configuration not stated)	x	x	x	x	n	x
C[N+](C)(CCCCCC[N+](C)(C)C1c2ccccc2-c2ccccc21)C1c2ccccc2-c2ccccc21	x	x	x	x	x	n
CCOC(=O)C1CCCN(C(=O)c2sc3nc(-c4ccc(F)cc4)cn3c2C)C1 (configuration not stated)	n	n	8.9µM	n	x	n
O=C(NC(=S)Nc1ccc(N2CCCCC2)c(Cl)c1)c1cccs1	n	n	35.5µM	x	x	n
Clc1ccc(-c2noc3ncnc(NCCc4ccccc4)c23)cc1	n	n	17.8µM	x	n	n
COc1cccc(-c2csc(N3CCN(C(=O)Nc4ccc(Cl)cc4)CC3)n2)c1	n	n	11µM	n	n	n
CC(=O)c1ccc(F)c(-c2cc(C)cc3c2OC(CNC(=O)Cc2ccc4c(c2)OCO4)C3)c1 (configuration not stated)	x	x	x	x	x	n
CCOC(=O)c1sc(Nc2ccc(Br)cc2)nc1C	n	n	16µM	n	n	n
CCn1c(-c2ccccc2F)nc2cc(C(=O)NCC3CCOCC3)cc(NC(C)=O)c21	x	x	x	x	x	n
CC1CCc2nc(NC(=O)Cc3cccs3)sc2C1 (configuration not stated)	n	n	28µM	n	n	n
COC(=O)C1CN(Cc2cn(CCC3OCCO3)nn2)CCS(=O)(=O)N1Cc1ccc(Cl)cc1 (configuration not stated)	x	x	x	x	n	x
CCOC(=O)/C=C/C(=O)OCC(=O)Nc1ccc(OC)c(Cl)c1	n	n	35µM	x	n	n
N#Cc1c(NC(=O)CSc2nnnn2C2CCCCC2)sc2c1CCCC2	n	n	n	n	x	n
O=C(Cc1ccc(Cl)cc1Cl)OCC(=O)c1ccc[nH]1	n	n	18µM	n	n	n
CCOC(=O)c1c(C(C)(C)C)oc2ccc(O)cc12	n	n	18µM	n	n	n
Cc1ccc(-c2ccc(=O)[nH]n2)cc1	n	n	u	n	n	n
CC(C)COC(=O)NCCOC(=O)Nc1cccc(Cl)c1	n	n	25µM	n	n	n
Oc1ccc(Cl)cc1-c1cc(-c2ccco2)[nH]n1	n	n	n	n	n	n
CC(C)n1nc(C(=O)NC2CCCCCC2)c2ccccc2c1=O	n	n	22µM	x	n	n
Clc1ccccc1-c1nn2c(-c3ccncc3)nnc2s1	n	n	n	n	n	n
CCCS(=O)(=O)c1ncc(Cl)c(C(=O)N2CCN(c3ccc(OC)cc3)CC2)n1	x	n	14µM	x	n	n

Compound activity (PubChem)
